The source made the active and inactive calls. Calls come from the whole dose curve; as a rule, active = well fitted inhibition curve with a large enough effect; inconclusive = small, poorly fitted or top-dose-only effect; inactive = flat fitted curve, though single readings scatter. *1 amine or outer side, *2 acyl side, *3 side chain or, on linkers, in order; H or OH if unused. Where a SMILES comes first, the peptide text is derived from it. Bridges are numbered along the chain shown (N, C = ends). [ ]: non-standard residue; d: D form. The star is where a group is joined. ξ: configuration not given here. ξhTyr(3S-OH,4S-OH,3'-OSO3H) = NC(C(=O)O)[C@H](O)[C@@H](O)c1ccc(O)c(OS(=O)(=O)O)c1; Orn(4R-OH,5R-OH) = O=C([C@H](C[C@@H](O)[C@@H](O)N[*:3])N[*:1])[*:2]; X2 = CCCCCOc1ccc(-c2cc(-c3ccc(C(=O)*)cc3)no2)cc1; X3 = C[C@H]1CN([*:1])C(C(=O)[*:2])[C@H]1O; ξGln(3R-OH) = NC(=O)C[C@@H](O)C(N)C(=O)O; ξPro(4R-OH) = O=C(O)C1C[C@@H](O)CN1; ξThr(3R) = C[C@@H](O)C(N)C(=O)O
molecular target: Luciferin 4-monooxygenase (Photinus pyralis) (UniProt P08659); test: Primary firefly luciferase (FLuc) qHTS assay for identification of artifact compounds. (AID 1845220); details: purified firefly luciferase, luminescence, 5 min; series mostly up to 54.1 µM; activity change, negative = inhibition: at the top concentration; note: nearly all actives have a fitted effect of over 60% in size;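 for activity change, negative = inhibition: plate controls were DMSO vehicle for no effect and no enzyme for full effect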
How it was run: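 Cell-free, 1536-well qHTS. Buffer pH 7.6 with 0.01% Tween-20 and 0.05% BSA; 10 uM D-luciferin, 10 uM ATP; 10 nM P. pyralis luciferase; luminescence after 5 min.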

Structure (SMILES)	activity change, negative = inhibition	outcome
C/C=C/C=C/C=C/C(=O)N(C)C(C(=O)NC(C)C(=O)N1CCCC1C(N)=O)C(C)C (stereo not drawn)	4.7% [at 25.7 µM] (inactive)	–
Cc1[nH]c2ccccc2c1CC(=O)N[C@@H](Cc1ccccc1)C(=O)N(C)c1ccccc1	–	inactive
C[C@H]1CC[C@H]2[C@@H](C=C[C@@](C)(O)[C@]2(C)C(=O)CCO)C1	0.478% (inactive)	–
CC1(CO)CCCC2(C)C3COC(=O)C3=CC(O)C12 (stereo not drawn)	-9.18% (inactive)	–
COC(=O)C1=CO[C@@H](O[C@@H]2O[C@H](CO)[C@@H](O)[C@H](O)[C@H]2O)[C@@H]2[C@@H](C)[C@@H](OC(=O)/C=C/c3ccccc3)[C@@H](O)[C@H]12	3.36% [at 25.7 µM] (inactive)	–
C=C[C@H]1[C@H](O[C@@H]2O[C@H](CO)[C@@H](O)[C@H](O)[C@H]2O)OC=C(C(=O)OC)[C@H]1CC=O	3.14% (inactive)	–
O=[N+]([O-])c1cc(Cl)ccc1S(=O)(=O)N1CCN(Cc2ccccc2)CC1	–	inactive
CCC1=C(C)C(=O)C(C)CC12C(=O)CCC2C(=O)O (stereo not drawn)	–	inactive
CC(=O)c1ccc(O[C@@H]2O[C@H](CO[C@@H]3OC[C@@H](O)[C@H](O)[C@H]3O)[C@@H](O)[C@H](O)[C@H]2O)cc1	-11.2% [at 25.7 µM] (inactive)	–
CC1=C(C(=O)OC2OC(COC3OC(CO)C(O)C(O)C3O)C(O)C(O)C2O)C(C)(C)CCC1 (stereo not drawn)	-2.54% [at 25.7 µM] (inactive)	–
CCCCCOc1ccc(-c2cc(-c3ccc(C(=O)N[C@H]4C[C@@H](O)[C@@H](O)NC(=O)C5[C@@H](O)[C@@H](C)CN5C(=O)C([C@H](O)CC(N)=O)NC(=O)C([C@H](O)[C@@H](O)c5ccc(O)c(OS(=O)(=O)O)c5)NC(=O)C5C[C@@H](O)CN5C(=O)C([C@@H](C)O)NC4=O)cc3)no2)cc1 (stereo partly drawn) (X2-[Orn(4R-OH,5R-OH)][ξThr(3R)][ξPro(4R-OH)][ξhTyr(3S-OH,4S-OH,3'-OSO3H)][ξGln(3R-OH)][X3]; lactam 1-C)	-1.86% [at 25.7 µM] (inactive)	–
CC1(C(=O)O)CCCC2(C)C3CCC4CC3(CCC12)CC4C(=O)O (stereo not drawn)	-2.05% (inactive)	–
CC(O)CCc1ccc(O[C@@H]2O[C@H](CO)[C@@H](O)[C@H](O)[C@H]2O)cc1 (stereo partly drawn)	-3.07% (inactive)	–
